An excerpt weighted towards active compounds, which were near 2.9% of everything screened.
Exocytosis inh = lytic granule exocytosis inhibition; inhibition, % at 10 µM; TALL-104 LAMP-1 surface exposure, flow cytometry; cells stimulated with thapsigargin and PMA; actives 0.66% (n = 360,000); AID 651702;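 active = inhibition above about 55%, limit read from the data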
GRK2 inh = blocks RNA aptamer binding to human GRK2; bead flow cytometry, FAM-aptamer displacement from GRK2; P25098; actives 0.59% (n = 330,000); inhibition of aptamer binding, % at 10 µM;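 active = inhibition of aptamer binding above 40%, roughly 3 SD of noise, on plates passing a quality check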;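 also: median bead fluorescence of bound FAM aptamer so fluorescent compounds give negative values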
Target sequence (P25098 whole entry, looked up): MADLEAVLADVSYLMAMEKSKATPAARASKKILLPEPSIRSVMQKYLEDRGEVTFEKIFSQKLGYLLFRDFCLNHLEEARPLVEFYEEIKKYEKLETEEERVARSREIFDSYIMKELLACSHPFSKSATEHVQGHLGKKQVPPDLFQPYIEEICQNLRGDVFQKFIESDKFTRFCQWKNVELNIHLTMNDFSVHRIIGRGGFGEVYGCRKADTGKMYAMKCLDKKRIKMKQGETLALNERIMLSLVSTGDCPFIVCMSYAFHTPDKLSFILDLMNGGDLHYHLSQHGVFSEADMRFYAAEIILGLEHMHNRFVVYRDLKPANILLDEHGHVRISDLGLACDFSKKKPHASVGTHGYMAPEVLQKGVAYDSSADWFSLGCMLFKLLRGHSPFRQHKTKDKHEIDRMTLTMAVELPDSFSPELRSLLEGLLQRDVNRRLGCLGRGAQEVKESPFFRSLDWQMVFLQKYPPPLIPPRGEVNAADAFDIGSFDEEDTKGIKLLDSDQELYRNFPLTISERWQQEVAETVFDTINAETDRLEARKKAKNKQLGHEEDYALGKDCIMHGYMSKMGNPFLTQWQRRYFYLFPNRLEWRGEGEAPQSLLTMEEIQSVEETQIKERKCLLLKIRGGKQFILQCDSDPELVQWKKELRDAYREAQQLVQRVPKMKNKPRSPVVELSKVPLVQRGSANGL
NadD block = NadD (S. aureus) enzyme inhibition; purified NadD enzyme, colorimetric absorbance read-out; inhibition, % at 20 µM; actives 0.78% (n = 360,000); AID 602399; in the data active = inhibition above about 26%
B2AR ag = agonists of human beta-2 adrenergic receptor inducing internalization | Am2.2-beta2AR cells, FAP receptor internalization, flow cytometry | response, % (test concentration not listed) | actives 0.43% (n = 340,000) | AID 504454;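 active = response above a set limit, near 3 SD of response in nonfluorescent compounds, cut at about 42% in these data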
PP1 counter = PP1-alpha (human) inhibition in PP5 counter-screen. purified PP1alpha, OMFP fluorescence. AID 2235. inhibition, % at 6.7 µM. actives 0.9% (n = 320,000);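 active = inhibition above the mean inhibition of all tested compounds plus 3 SD, computed separately for each screening campaign, cut at about 15% in these data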
* hit, by the source's call; . = no result given.

SMILES | Exocytosis inh | GRK2 inh | NadD block | B2AR ag | PP1 counter
Cc1ccc(CC(=O)NCCN2CCOCC2)cc1 | -0.6 | 0.0 | -3.0 | -5.6 | -1.6
CCCC(=O)OCCNc1cc(SCc2ccco2)c2nonc2c1[N+](=O)[O-] | -3.8 | 8.0 | 8.7 | 64.0* | -7.8
Cc1nc(N2CCC(C)CC2)c2c(C)c(C(=O)Nc3cccc(C(F)(F)F)c3)sc2n1 | -4.1 | 1.0 | 14.1 | 17.9 | -4.2
Oc1ccc(-c2nc3ccc4ccccc4c3c3c2CCC3)cc1O | 2.1 | 2.0 | 39.2* | 7.1 | -2.2
O=[N+]([O-])c1ccc(Cl)c2c1C1C=CCC1C(c1ccccn1)N2 (configuration not stated) | 6.0 | 1.0 | 40.7* | -3.4 | 6.8
Cc1ccc(C)c(S(=O)(=O)/N=C2\C=C(NS(=O)(=O)c3ccccc3)C(=O)c3ccccc32)c1 | 29.9 | 0.0 | 29.1* | 39.9 | 0.6
COCCNC(=O)C(=O)N/N=C(\C)CC(=O)Nc1cccc(C(F)(F)F)c1 | -2.9 | 0.0 | -1.2 | 4.8 | -0.4
CCOC(=O)N1CCN(C2CCCN(C(=O)c3cccc(N(C)C)c3)C2)CC1 (configuration not stated) | 17.4 | 0.0 | 0.6 | -0.9 | -1.2
CC1CC(NC(=O)c2c(O)nc3ccccn3c2=O)CC(C)(C)C1 (configuration not stated) | -1.2 | . | -0.8 | 7.4 | .
COC(=O)[C@@]12CCCCN1[C@H](c1ccc(-c3cccc(Cl)c3)c(OC)c1)[C@H]1C(=O)N(C)C(=O)[C@H]12 | -2.9 | 0.0 | 0.7 | -3.5 | -4.9
CCOc1ccc(-n2c(C)cc(/C=C3/C(=N)N4C(=NC3=O)SN=C4S(C)(=O)=O)c2C)cc1 | -1.3 | 1.0 | 33.5* | 2.2 | -4.6
COc1ccc(CCNC(=O)c2cc3ccc(Cl)cc3nc2N)cc1 | -5.9 | . | 2.3 | . | .
CC1=C(C(=O)N(C(C)C)C(C)C)CC(CC(=O)NC2CCCC2)C(=O)N1Cc1ccc(C(C)(C)C)cc1 (configuration not stated) | 1.7 | . | 0.9 | . | .
COc1cc2c(cc1OC)C1(Nc3c-2c(-c2ccccc2)nn3-c2ccccc2)C(=O)Nc2ccccc21 (configuration not stated) | 5.2 | 2.0 | 39.8* | 1.9 | 0.7
Cc1nc(COC(=O)c2cc(O)c3ccccc3c2O)cs1 | 64.4* | . | -0.6 | 2.4 | .
Cc1ccc(-c2nnc(N3CCN(C(=O)CN4CCOCC4)CC3)c3ccccc23)cc1 | 10.2 | 2.0 | 12.7 | 21.3 | -2.9
O=c1[nH][nH]c2c1[C@H](c1ccccc1)O[C@H](C1CCCCC1)C2 | 4.5 | . | 12.9 | . | .
COc1ccccc1OCc1nnc(SCC(=O)c2cc(Cl)ccc2OC)o1 | 4.8 | 0.0 | -4.4 | -5.3 | 16.9*
O=C(/C=C1\NC2(CCCC2)Cc2ccccc21)N1CCOCC1 | 76.8* | 1.0 | 8.1 | -2.7 | 1.6
CCC(CC)C1=NN2C(=N)/C(=C\c3cc(C)n(-c4cccc(C)c4)c3C)C(=O)N=C2S1 | -0.9 | 3.0 | 41.3* | -4.2 | -2.1
CCN(CC)CCOc1ccc(/C(=C(\Cl)c2ccccc2)c2ccccc2)cc1 | 5.2 | 0.0 | 0.6 | 60.5* | 17.5*
CCC(C)(C)c1ccc(OCCCC[n+]2ccccc2)c(C(C)(C)CC)c1 | 4.7 | 0.0 | 11.5 | 6.6 | 15.2*
Cc1cc(C)c2nc(NCCCNC(=S)NCCCN(C)C)c(C#N)cc2c1 | 52.4 | 0.0 | 10.7 | 43.0* | -1.2
NC(=O)CC(NC(=O)Cc1cccc2ccccc12)c1ccc(NCC2CC2)c([N+](=O)[O-])c1 (configuration not stated) | 2.5 | 0.0 | -1.0 | -4.5 | -1.0
Cc1c(CCOC(=O)C23CC4CC(CC(C4)C2)C3)sc[n+]1Cc1ccccc1 | -3.5 | 0.0 | -7.8 | 6.8 | -0.9
SMILES | Exocytosis inh | GRK2 inh | NadD block | B2AR ag | PP1 counter
CC(=O)Oc1ccc(/C=N/NC(=O)c2ccc(N(C)S(=O)(=O)c3ccccc3)cc2)cc1 | 94.1* | 2.0 | 3.0 | 17.1 | -0.4
Cc1ccc(/C=C/C2=Cc3c(sc(NC(=O)CSc4n[nH]c(N)n4)c3C#N)C(C)(C)C2)o1 | . | 0.0 | . | . | 56.9*
O=C(N=c1ccn(-c2nc3ccccc3nc2NS(=O)(=O)c2ccccc2)cc1)c1cccs1 | 2.6 | 1.0 | 19.4 | 12.2 | -0.5
CNc1cc(C(=O)Nc2cccc(OCc3ccccc3)c2)ncn1 | 0.3 | . | -3.3 | . | .
C/C(=N\NC(=O)c1ccc2ccccc2c1)c1cccs1 | 2.2 | 0.0 | 3.1 | -3.7 | .
Cc1cccc(CS(=O)(=O)c2nnc([C@H](Cc3ccccc3)NC(=O)OC(C)(C)C)o2)c1 | 33.9 | 0.0 | 2.9 | 61.2* | -2.4
N#Cc1cnn(-c2nc3sc4c(c3c(=O)[nH]2)CCCC4)c1N | 0.5 | 6.0 | 4.3 | 3.3 | -0.7
CC(=O)c1ccc(CC2SC(N)=NC2=O)cc1 (configuration not stated) | -1.4 | 0.0 | 5.6 | 3.2 | 15.6*
CC(C)CN1CCC(CNC(=O)CCc2nnc(Cc3c[nH]c4ccccc34)o2)CC1 | 9.2 | 0.0 | -3.2 | 5.2 | 1.4
Cc1nc2c(Br)cc(Br)cc2cc1O | 2.3 | 0.0 | -5.4 | 56.8* | -2.7
CCc1ccc(-c2cc(C)no2)cc1S(=O)(=O)N1CCN(c2ccc(C(C)=O)cc2)CC1 | 5.6 | 0.0 | 2.4 | -0.3 | 15.4*
CN(C)c1ccc(/C=C(/NC(=O)c2ccccc2)C(=O)N/N=C/c2ccc([N+](=O)[O-])c(O)c2)cc1 | -2.5 | 2.0 | 41.3* | -2.1 | 11.5
COc1ccc(/C=C/C(=O)NC(=S)NNC(=O)c2c(-c3ccccc3)noc2C)cc1 | -1.7 | 0.0 | 19.2 | 8.7 | 17.2*
COCCNC(=O)C1=C(N)C(C(=O)Nc2ccc(C)c(S(=O)(=O)N3CCCCC3)c2)SC1=Nc1ccc(C)cc1C (configuration not stated) | -0.1 | 0.0 | 49.6* | 9.4 | 6.2
N#Cc1c(NCCN)nc(NCc2ccccc2)c2c1CCN(Cc1ccccc1)C2 | -2.3 | . | 30.5* | 8.6 | .
CCOC(=O)c1nc2sc3c(c2c(=O)[nH]1)CCC(C)C3 (configuration not stated) | -4.4 | 1.0 | 1.1 | 56.2* | 3.5
CCc1ccc(S(=O)(=O)/N=C2\C=C(NS(=O)(=O)c3ccccc3)C(=O)c3ccccc32)cc1 | 18.7 | . | 27.2 | 13.9 | .
CC(Oc1ccc(Cl)cc1Cl)C(=O)NC1=NN(c2ccccc2)C(=O)C1 (configuration not stated) | 3.8 | 0.0 | 0.4 | 2.2 | 16.6*
CCOC(=O)c1c(C)oc(=O)c(CC)c1O | 0.7 | . | -3.8 | . | .
Cc1ccc(CN2C(=O)C3CCCN3c3ncccc32)cc1 (configuration not stated) | 3.7 | 0.0 | 12.2 | -1.8 | 8.9
Cc1cc(/C=C2/SC(=S)N(c3cccc(Cl)c3)C2=O)c(C)n1-c1cccnc1 | 5.9 | 7.0 | 29.6* | 5.6 | 6.5
Cc1cc(C)c(C)c(OC(=O)c2sc(Cl)nc2C)c1 | -1.5 | 0.0 | 1.0 | 92.3* | 1.1
Cc1cc(C)c2c(=O)n(CC(=O)Nc3cccc(Cl)c3C)sc2n1 | 65.2* | 0.0 | 0.6 | -9.0 | -2.3
COc1ccc(S(=O)(=O)/N=C2\C=C(Nc3ccc(O)cc3)C(=O)c3ccccc32)cc1 | 68.5* | 1.0 | 5.4 | 51.7* | 2.9
C[C@H](O)[C@@H]1CN2CCc3c([nH]c4ccccc34)[C@@H]2C[C@@H]1N(C)C(=S)Nc1ccc(C#N)cc1 | -3.6 | . | 6.8 | . | .
COc1cc(OC)nc(Oc2cc(/C=N/O)ccc2OC)n1 | -1.9 | 4.0 | -1.5 | -0.6 | 1.2
CCC(C)CCN1C(N(C)C)=NC[C@@H]1Cc1ccccc1 (some centres not stated) | 7.1 | 0.0 | 0.7 | 5.4 | -2.6
Cc1coc2c1C(=O)C(=O)c1c-2ccc2c(C)cccc12 | 6.4 | 5.0 | 33.8* | 18.2 | 6.1
